The nature of assay [1]: Human pregnane X receptor (PXR) small molecule agonists, qHTS cell viability counter screen (AID 1346977). Also: nearly all actives have a fitted effect of over 50% in size. Also: potency is read from the fitted curve at half-maximal effect. The essentials: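 PXR-Luc HepG2 cells in medium with 5% charcoal-stripped FBS were pre-incubated 5hr, then exposed to compounds for 24hr at 37C. Viability was read in the same wells by CellTiter-Fluor fluorescence, reagent added after 23hr with a 1hr incubation.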
The nature of assay [2]: Caspase-3/7 induction in CHO-K1 cells by small molecules, qHTS cell viability counter screen (AID 1346979). Also: potency is read from the fitted curve at half-maximal effect; nearly all actives have a fitted effect of over 35% in size. The essentials:
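Wild-type CHO-K1 cells were seeded at 1,500 per well, rested 5hr at 37 C, then exposed to compounds in DMSO. After 16hr, CellTiter-Fluor reagent was added and fluorescence read 1hr later as the viability measure.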

Assay [3] is described as follows: Caspase-3/7 induction in HepG2 cells by small molecules, qHTS cell viability counter screen (AID 1346981). Also: nearly all actives have a fitted effect of over 30% in size. Also: potency is read from the fitted curve at half-maximal effect. An outline of the steps:
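Wild-type HepG2 cells (2,000/well) were allowed to settle for 5 hr at 37 C, 5% CO2, then dosed with compounds in DMSO by pin transfer. After 16 hr at 37 C, CellTiter-Fluor was added and fluorescence read 1 hr later.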

In assay [4] the target is Nuclear receptor subfamily 1 group I member 2 (Homo sapiens) (UniProt O75469). As to the kind of experiment: Human pregnane X receptor (PXR) small molecule agonists, qHTS assay (AID 1346982). Also: nearly all actives have a fitted effect of over 35% in size. Also: potency is read from the fitted curve at half-maximal effect. An outline of the steps:
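PXR-Luc HepG2 cells (CYP3A4 promoter-driven luciferase) were seeded in medium with 5% charcoal-stripped FBS, left 5 hr at 37 C, then exposed to compounds in DMSO for 24 hr. Luminescence was read after ONE-Glo addition.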

Assay [5] has as its target Acetylcholinesterase (Homo sapiens) (UniProt P22303). The experiment in a line: Acetylcholinesterase (AChE) small molecule antagonists: colormetric cell-based qHTS assay (AID 1347395; calls by dose curve; also: nearly all actives have a fitted effect of over 30% in size; also: potency is read from the fitted curve at half-maximal effect). The essentials:
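SH-SY5Y cells, plated overnight at 37 C, were exposed to compounds for 30 min at 37 C and 5% CO2. Acetylthiocholine plus DTNB was then added, and thiocholine from endogenous AChE was quantified colorimetrically after 90 min at 37 C.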

For assay [6] the target is unchanged. As to the kind of experiment: Acetylcholinesterase (AChE) small molecule antagonists: enzyme-based qHTS assay (AID 1347397; calls by dose curve; also: nearly all actives have a fitted effect of over 55% in size; also: potency is read from the fitted curve at half-maximal effect). Particulars: Potency: AChE enzyme activity inhibition. The essentials: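 rhAChE 50 mU/mL (dispensed) + cpd or DMSO, 30 min RT; add DTNB/acetylthiocholine cocktail, 10 min RT; colorimetric thiocholine readout. qHTS, 1536-well format.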

Assay [7] has the same target. The experiment in a line: Acetylcholinesterase (AChE) small molecule antagonists: fluorescence cell-based qHTS assay (AID 1347398; calls by dose curve; also: nearly all actives have a fitted effect of over 50% in size; also: potency is read from the fitted curve at half-maximal effect). The following applies: Potency: AChE activity. The essentials: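 Read-out is Thiolite Green fluorescence at Ex/Em = 490/520 nm, formed by reaction with thiocholine released when cellular AChE in SH-SY5Y cells hydrolyzes acetylthiocholine. Compounds were preincubated 30 min at 37 C before substrate.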

For assay [8] the target is unchanged. As to the kind of experiment: Acetylcholinesterase (AChE) small molecule antagonists: enzyme-based qHTS assay with human liver microsomes (AID 1347399; calls by dose curve; also: nearly all actives have a fitted effect of over 60% in size). The following applies: Potency: qHTS inhibition. The essentials:
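Recombinant human AChE (50 mU/mL in the enzyme mix) and human liver microsomes (0.25 mg/mL final) were preincubated with compound and NADPH (0.25 mg/mL final) for 30 min at 37 C. Acetylthiocholine/DTNB was then added; thiocholine was read colorimetrically after 10 min at room temperature.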

The target in assay [9] is Cytochrome P450 2D6 (Homo sapiens) (UniProt P10635). As to the kind of experiment: Cytochrome P450 Family 2 Subfamily D Member 6 (CYP2D6) small molecule antagonists: luciferase reporter qHTS assay (AID 1671196). Also: nearly all actives have a fitted effect of over 50% in size. Also: potency is read from the fitted curve at half-maximal effect. The essentials:
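CYP2D6 enzyme–substrate mix was held with compound for 10 min at room temperature, then NADPH regeneration solution was added and the reaction ran 1 h at room temperature. Luciferin product was detected by luminescence after 20 min with detection reagent.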

Assay [10] deals with Cytochrome P450 2C19 (Homo sapiens) (UniProt P33261). As to the kind of experiment: Cytochrome P450 Family 2 Subfamily C Member 19 (CYP2C19) small molecule antagonists: luciferase reporter qHTS assay (AID 1671197). Also: nearly all actives have a fitted effect of over 65% in size. Also: potency is read from the fitted curve at half-maximal effect. An outline of the steps:
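P450-Glo CYP2C19 system: enzyme-substrate mix with compound 10 min at room temperature, then NADPH regeneration solution, 1 h at 37C. Proluciferin-to-luciferin conversion detected by luminescence after 20 min with detection reagent; ketoconazole as positive control.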

The target in assay [11] is Cytochrome P450 1A2 (Homo sapiens) (UniProt P05177). The experiment in a line: Cytochrome P450 Family 1 Subfamily A Member 2 (CYP1A2) small molecule antagonists: luciferase reporter qHTS assay (AID 1671199). Also: nearly all actives have a fitted effect of over 50% in size. Also: potency is read from the fitted curve at half-maximal effect. The essentials: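 Human CYP1A2 activity measured with a P450-Glo proluciferin substrate; compounds in DMSO preincubated 10 min at room temperature with enzyme-substrate mix, then NADPH regeneration system added for 1 h. Luciferin detection reagent, 20 min, luminescence read.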
Chain of Cytochrome P450 1A2 (Homo sapiens) (P05177 whole entry, looked up): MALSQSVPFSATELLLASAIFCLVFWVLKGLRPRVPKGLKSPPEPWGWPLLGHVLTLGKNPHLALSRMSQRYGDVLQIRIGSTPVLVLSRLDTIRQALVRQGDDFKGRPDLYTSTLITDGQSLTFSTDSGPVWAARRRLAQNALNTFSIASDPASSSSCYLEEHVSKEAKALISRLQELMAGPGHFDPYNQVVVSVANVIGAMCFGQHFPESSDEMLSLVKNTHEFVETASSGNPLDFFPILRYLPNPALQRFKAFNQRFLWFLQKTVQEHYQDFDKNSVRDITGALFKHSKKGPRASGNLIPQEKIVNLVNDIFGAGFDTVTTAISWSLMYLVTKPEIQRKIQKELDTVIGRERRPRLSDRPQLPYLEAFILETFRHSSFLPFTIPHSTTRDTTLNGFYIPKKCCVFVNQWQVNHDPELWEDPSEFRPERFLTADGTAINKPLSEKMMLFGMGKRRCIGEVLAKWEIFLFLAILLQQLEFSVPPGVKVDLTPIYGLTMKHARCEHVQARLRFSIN

Assay [12] has as its target Voltage-gated inwardly rectifying potassium channel KCNH2 (Homo sapiens) (UniProt Q12809). The experiment in a line: Human Ether-a-go-go-Related Gene (hERG) channel small molecule antagonists: fluorescence cell-based qHTS assay (AID 1671200). An outline of the steps:
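U2OS cells expressing the channel were plated at 1000 cells/well, incubated overnight at 37 C, then loaded with FluxOR II thallium-sensitive dye for 1 h at room temperature in the dark, with a further 10 min at room temperature before stimulation.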

Assay [13] in a line: Caspase-3/7 induction in HepG2 cells by small molecules, qHTS assay (AID 1346978). Also: nearly all actives have a fitted effect of over 15% in size. Also: potency is read from the fitted curve at half-maximal effect. The essentials:
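Caspase-3/7 induction was measured by Caspase-Glo 3/7 luminescence (30 min, room temperature) after a 17 hr compound exposure of wild-type HepG2 cells seeded at 2,000 per well and pre-incubated 5 hr.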

Assay [14] concerns the target Cytochrome P450 2C9 (Homo sapiens) (UniProt P11712). The experiment in a line: Cytochrome P450 Family 2 Subfamily C Member 9 (CYP2C9) small molecule antagonists: luciferase reporter qHTS assay (AID 1671198). Also: nearly all actives have a fitted effect of over 50% in size. Also: potency is read from the fitted curve at half-maximal effect. An outline of the steps:
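Enzyme-substrate mix preincubated with compound 10 min at room temperature; reaction started with NADPH regeneration solution, 1 h 37C. Luminescent luciferin product read after 20 min detection reagent.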

The target of assay [15] is Cytochrome P450 3A4 (Homo sapiens) (UniProt P08684). As to the kind of experiment: Cytochrome P450 Family 3 Subfamily A Member 4 (CYP3A4) small molecule antagonists: luciferase reporter qHTS assay (AID 1671201). Also: nearly all actives have a fitted effect of over 50% in size. Also: potency is read from the fitted curve at half-maximal effect. The essentials:
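P450-Glo CYP3A4 system with proluciferin substrate; compounds preincubated 10 min RT with enzyme-substrate mix, then NADPH regeneration added for 1 h RT. Detection reagent 20 min, luminescence read as relative luminescence units.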

The nature of assay [16]: Caspase-3/7 induction in CHO-K1 cells by small molecules, qHTS assay (AID 1346980). Also: nearly all actives have a fitted effect of over 15% in size. An outline of the steps:
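Luminescent Caspase-Glo 3/7 read (30min, room temperature) quantified apoptosis induction. Cells were wild-type CHO-K1, treated with compound for 17hr at 37 C and 5% CO2.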

SMILES strings stand for the structures. Results filed as inconclusive are left out. Calls of active or inactive are those of the source. Unless noted, calls follow the shape of the dose curve; as a rule, active = well fitted curve in the direction sought with a large enough effect in the repeat runs; inconclusive = weak or mixed curves; inactive = no such curve, though single readings can be large; an effect the other way counts as inactive or inconclusive.

Chain of Cytochrome P450 3A4 (Homo sapiens) (P08684 whole entry, looked up): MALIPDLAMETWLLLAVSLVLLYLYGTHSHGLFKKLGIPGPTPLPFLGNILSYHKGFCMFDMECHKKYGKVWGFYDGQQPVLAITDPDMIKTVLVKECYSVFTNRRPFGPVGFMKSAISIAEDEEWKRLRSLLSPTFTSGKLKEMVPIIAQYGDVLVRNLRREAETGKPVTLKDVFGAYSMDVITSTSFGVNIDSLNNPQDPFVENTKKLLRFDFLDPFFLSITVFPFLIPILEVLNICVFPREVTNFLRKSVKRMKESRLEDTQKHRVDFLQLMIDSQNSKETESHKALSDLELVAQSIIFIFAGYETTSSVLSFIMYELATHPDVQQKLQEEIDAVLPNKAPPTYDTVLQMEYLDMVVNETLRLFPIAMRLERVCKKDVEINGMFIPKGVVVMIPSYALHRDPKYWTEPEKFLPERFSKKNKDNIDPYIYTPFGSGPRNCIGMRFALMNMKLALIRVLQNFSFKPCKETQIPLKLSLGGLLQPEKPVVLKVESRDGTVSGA
Chain of Nuclear receptor subfamily 1 group I member 2 (Homo sapiens) (O75469 whole entry, looked up): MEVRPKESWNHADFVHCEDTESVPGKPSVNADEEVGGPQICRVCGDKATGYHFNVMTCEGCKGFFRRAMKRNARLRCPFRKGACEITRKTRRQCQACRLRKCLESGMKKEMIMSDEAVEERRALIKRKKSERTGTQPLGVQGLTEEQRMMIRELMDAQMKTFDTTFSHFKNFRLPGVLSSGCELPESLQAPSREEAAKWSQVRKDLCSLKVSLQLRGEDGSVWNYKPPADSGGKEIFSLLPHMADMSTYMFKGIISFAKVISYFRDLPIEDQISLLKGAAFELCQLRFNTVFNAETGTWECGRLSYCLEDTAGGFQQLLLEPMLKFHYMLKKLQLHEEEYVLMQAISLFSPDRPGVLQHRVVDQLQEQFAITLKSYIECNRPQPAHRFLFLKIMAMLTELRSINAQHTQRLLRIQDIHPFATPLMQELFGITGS
Chain of Cytochrome P450 2D6 (Homo sapiens) (P10635 whole entry, looked up): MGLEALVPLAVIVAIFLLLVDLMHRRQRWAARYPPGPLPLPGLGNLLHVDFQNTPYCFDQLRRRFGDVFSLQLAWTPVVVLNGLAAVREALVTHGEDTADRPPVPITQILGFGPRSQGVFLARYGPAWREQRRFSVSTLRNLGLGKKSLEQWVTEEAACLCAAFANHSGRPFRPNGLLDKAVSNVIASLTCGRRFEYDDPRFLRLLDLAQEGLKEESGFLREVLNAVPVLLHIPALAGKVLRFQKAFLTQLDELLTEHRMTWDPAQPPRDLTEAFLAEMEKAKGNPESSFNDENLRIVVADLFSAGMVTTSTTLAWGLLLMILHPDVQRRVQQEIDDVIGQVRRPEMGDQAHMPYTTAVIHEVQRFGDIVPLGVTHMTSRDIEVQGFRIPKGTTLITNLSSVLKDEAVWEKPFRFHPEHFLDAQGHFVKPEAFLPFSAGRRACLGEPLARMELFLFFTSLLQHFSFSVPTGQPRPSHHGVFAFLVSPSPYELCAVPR
Chain of Voltage-gated inwardly rectifying potassium channel KCNH2 (Homo sapiens) (Q12809 whole entry, looked up): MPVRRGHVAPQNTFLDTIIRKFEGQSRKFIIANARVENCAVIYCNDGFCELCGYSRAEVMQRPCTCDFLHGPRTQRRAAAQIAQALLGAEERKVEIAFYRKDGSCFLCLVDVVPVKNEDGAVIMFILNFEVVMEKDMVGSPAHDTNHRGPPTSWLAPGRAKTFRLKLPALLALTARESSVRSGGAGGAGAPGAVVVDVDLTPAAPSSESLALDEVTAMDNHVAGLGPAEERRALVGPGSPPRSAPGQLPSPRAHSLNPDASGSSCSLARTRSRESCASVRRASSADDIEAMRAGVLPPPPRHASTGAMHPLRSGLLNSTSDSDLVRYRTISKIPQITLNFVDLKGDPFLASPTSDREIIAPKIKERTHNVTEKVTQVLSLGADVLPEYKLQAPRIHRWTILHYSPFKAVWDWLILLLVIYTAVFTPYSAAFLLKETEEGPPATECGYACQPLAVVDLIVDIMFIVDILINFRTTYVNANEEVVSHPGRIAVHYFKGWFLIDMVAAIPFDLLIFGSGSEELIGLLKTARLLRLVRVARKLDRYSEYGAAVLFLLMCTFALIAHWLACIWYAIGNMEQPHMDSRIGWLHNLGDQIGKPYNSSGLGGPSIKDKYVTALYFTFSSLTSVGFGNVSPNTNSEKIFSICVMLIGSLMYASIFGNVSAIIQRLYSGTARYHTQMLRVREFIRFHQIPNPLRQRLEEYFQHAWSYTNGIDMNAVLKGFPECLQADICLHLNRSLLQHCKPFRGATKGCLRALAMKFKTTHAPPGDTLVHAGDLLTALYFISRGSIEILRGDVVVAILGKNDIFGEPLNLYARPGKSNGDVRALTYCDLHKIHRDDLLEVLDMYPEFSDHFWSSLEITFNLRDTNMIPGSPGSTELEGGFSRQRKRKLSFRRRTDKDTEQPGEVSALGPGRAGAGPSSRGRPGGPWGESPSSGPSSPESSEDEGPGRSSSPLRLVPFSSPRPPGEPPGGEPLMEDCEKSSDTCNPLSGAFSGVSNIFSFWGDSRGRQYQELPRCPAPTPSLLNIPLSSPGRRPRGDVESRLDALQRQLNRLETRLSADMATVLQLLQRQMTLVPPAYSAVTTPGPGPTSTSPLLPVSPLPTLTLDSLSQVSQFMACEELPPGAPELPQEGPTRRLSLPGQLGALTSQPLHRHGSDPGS
Chain of Cytochrome P450 2C19 (Homo sapiens) (P33261 whole entry, looked up): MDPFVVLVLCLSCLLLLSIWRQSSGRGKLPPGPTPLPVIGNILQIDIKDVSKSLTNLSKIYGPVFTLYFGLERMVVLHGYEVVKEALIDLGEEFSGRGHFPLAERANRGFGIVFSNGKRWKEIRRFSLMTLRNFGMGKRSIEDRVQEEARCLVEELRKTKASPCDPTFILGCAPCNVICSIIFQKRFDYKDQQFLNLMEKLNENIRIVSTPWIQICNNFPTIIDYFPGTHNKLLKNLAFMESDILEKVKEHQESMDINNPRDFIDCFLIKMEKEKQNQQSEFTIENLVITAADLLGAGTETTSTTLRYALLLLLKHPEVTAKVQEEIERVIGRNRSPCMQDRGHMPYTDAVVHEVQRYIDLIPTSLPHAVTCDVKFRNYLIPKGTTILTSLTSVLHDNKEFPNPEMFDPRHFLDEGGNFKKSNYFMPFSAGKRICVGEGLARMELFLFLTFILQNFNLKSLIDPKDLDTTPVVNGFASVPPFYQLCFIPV
Chain of Cytochrome P450 2C9 (Homo sapiens) (P11712 whole entry, looked up): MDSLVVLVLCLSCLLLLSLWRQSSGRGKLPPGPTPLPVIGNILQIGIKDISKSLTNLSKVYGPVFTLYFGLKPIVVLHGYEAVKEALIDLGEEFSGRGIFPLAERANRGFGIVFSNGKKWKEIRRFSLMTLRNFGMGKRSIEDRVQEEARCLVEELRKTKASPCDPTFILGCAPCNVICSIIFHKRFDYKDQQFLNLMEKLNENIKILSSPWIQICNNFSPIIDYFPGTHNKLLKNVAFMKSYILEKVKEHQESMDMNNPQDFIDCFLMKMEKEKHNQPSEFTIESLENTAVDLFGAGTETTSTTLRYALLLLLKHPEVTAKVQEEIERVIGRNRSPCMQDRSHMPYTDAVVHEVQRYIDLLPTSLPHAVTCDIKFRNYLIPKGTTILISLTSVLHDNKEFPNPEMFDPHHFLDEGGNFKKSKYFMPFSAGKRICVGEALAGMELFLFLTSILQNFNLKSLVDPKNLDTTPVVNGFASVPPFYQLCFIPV
Chain of Acetylcholinesterase (Homo sapiens) (P22303 whole entry, looked up): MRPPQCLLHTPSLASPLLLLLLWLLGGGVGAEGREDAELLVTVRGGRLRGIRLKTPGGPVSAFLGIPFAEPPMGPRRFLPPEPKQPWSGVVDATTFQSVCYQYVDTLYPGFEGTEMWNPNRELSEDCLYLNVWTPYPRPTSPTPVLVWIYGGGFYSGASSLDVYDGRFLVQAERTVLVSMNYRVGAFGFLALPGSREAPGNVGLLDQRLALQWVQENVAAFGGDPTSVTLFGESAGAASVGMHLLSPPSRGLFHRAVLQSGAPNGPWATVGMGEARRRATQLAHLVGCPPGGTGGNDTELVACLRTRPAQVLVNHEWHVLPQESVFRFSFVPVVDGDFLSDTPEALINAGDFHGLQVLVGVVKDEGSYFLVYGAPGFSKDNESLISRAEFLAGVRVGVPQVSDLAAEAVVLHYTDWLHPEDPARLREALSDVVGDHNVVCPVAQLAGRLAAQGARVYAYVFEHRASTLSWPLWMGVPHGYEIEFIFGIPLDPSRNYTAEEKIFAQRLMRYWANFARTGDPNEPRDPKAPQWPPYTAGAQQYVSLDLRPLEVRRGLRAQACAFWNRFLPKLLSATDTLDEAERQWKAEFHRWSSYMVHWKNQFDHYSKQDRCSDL

For the compound `CCN1CCC2(CC1)COc1cc3c(cc12)N(C(=O)c1ccc(-c2ccc(-c4nnc(C)o4)cc2C)cc1)CC3`, the Potency in [1] was 15.9 µM (active); in [2], 25.2 µM (active); in assay [3] it was 50.2 µM (active); in assay [4], 3.99 µM (active); in assay [5], 29.3 µM (active); in assay [6], 32.8 µM (active). Also, the values for the Potency in [7], in [9] and in [10] were 10.4 µM (active), 32.8 µM (active) and 23.2 µM (active), respectively. Besides, the Potency entry in [8], in assay [11] and in assay [12] was “inactive” each time.

As to `COP(=S)(OC)Oc1ccc([N+](=O)[O-])c(C)c1`, the Potency entry in assay [1], in [13], in assay [3], in assay [4], in assay [6] and in [8] was “inactive” in each case. In addition, the Potency in [7] was 50.2 µM (active); in [9] it was 25.2 µM (active); in assay [10] it was 0.399 µM (active); in assay [14], 7.1 µM (active); in assay [11] it was 1.12 µM (active); in assay [15] it was 7.1 µM (active).

In the case of `CC(=O)[O-].CC(=O)[O-].O.O.[Zn+2]`, the Potency entry in assay [1], in assay [13], in [16], in assay [3] and in assay [12] was “inactive” in each case.

With `Nc1ccc(Cl)cc1C(=O)c1ccccc1F`, the Potency entry in assay [1], in [13], in assay [16], in [6], in assay [7] and in [8] was “inactive” in each case. Further, the Potency result in assay [9] and in [12] was “inactive” each time. Further, the Potency is 29.8 µM (active) in assay [4], 11 µM (active) in [10], 17.4 µM (active) in assay [14] and 15.5 µM (active) in [11].

On to `c1ccc2c(c1)cc1ccc3cccc4ccc2c1c34`, for which the Potency result in [1], in [16], in assay [5], in assay [6], in assay [7] and in [8] was “inactive” in each case. The Potency result in assay [9], in assay [10] and in assay [15] was “inactive” each time. For the same compound, the Potency in [13] is 6.99 µM (active); in assay [4], 5.55 µM (active); in [11], 0.363 µM (active).

Consider `CCO/N=C(\CC)C1=C(O)CC(c2c(C)cc(C)cc2C)CC1=O` (centres undefined), for which the Potency entry in [1], in [13], in assay [16], in assay [5], in assay [6] and in [7] was “inactive” throughout. In addition, the Potency entry in assay [8], in assay [12] and in assay [15] was “inactive” throughout. Also, the Potency in assay [4] is 30.6 µM (active); in [9], 27.5 µM (active); in assay [10] it was 5.03 µM (active); in assay [14] it was 7.31 µM (active).

Consider `Oc1cc(Cl)cc(Cl)c1`, for which the Potency entry in assay [1], in assay [13], in [16], in assay [3], in [6] and in [7] was “inactive” in each case. Moreover, the Potency result in assay [8] and in assay [10] was “inactive” throughout. Besides, the Potency in [4] is 69.3 µM (active); in assay [9], 71.7 µM (active); in assay [11], 32 µM (active).

With `CC(=O)C(Cl)C(=O)N(C)C` (centres undefined), the Potency result in assay [1], in assay [13], in assay [3], in assay [5], in assay [6] and in assay [7] was “inactive” throughout. Further, the Potency entry in assay [8], in [10], in assay [14], in assay [11], in [12] and in assay [15] was “inactive” in each case.

Source of the values: PubChem BioAssay (Tox21).
